About 5,100 (6%) of roughly 85,000 compounds were called active. The list comes from a sample in which actives are over-represented; it also holds similar structures and randomly drawn compounds. Unmarked numbers belong to inactive results.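 How the source made its calls: active means viability at or below 40%; inactive means viability above 40%.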

The assay is described as follows: proliferation blockers of H69AR lung cancer cells, primary screen, cell-based, human, 86K library (AID 598).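 Further: multidrug resistant small cell line overexpressing MRP-1 efflux transporter; 100% = mean luminescence of untreated control wells.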 Conditions: H69AR lung tumor viability, ATP luminescence, 72 h; at 10 µM; active compounds read low.
The viability is a read-out of living cells in per cent, often relative to untreated cells. `Cc1cc2nc(C)n(CCCNC(=O)Nc3ccccc3)c2cc1C`: the viability is 91.7%.

As to `CCOC(=O)C1=C(C)NC(SC)=NC1c1ccccc1` (stereo not given), the viability was 83.7%.

Regarding `Nc1nonc1-c1nc2ccccc2n1Cc1ccc(F)cc1`, the viability was 18.4% (active).

With `O=C(CSc1nnnn1-c1ccccc1)NCc1ccco1`, the viability is 80%.

`CC[C@]1(O)CC2CN(CCc3c([nH]c4ccccc34)[C@@](C(=O)OC)(c3cc4c(cc3OC)N(C=O)[C@H]3[C@@](O)(C(=O)OC)[C@H](OC(C)=O)[C@]5(CC)C=CCN6CC[C@]43[C@@H]65)C2)C1` (stereo not given in full): the viability was 31.9% (active).

On to `COC(=O)C1=C(C)N=C2SC(C)C(=O)N2C1/C=C/c1ccccc1` (stereo not given), for which the viability was 85.8%.

Take `Clc1ccc(-n2nnnc2-c2cnc(-c3ccccn3)nc2-c2cccs2)cc1`: the viability was 18.2% (active).

Consider `CCCc1nc2ccccc2c(=O)n1/N=C/c1ccc(O)c(O)c1`, for which the viability is 15.8% (active).

As for `Cc1cc(C(=O)Nc2ccccc2N2CCOCC2)c2ccccc2n1`, the viability was 67.9%.

As to `CC(C)CCSc1ncnc2c1oc1nc3c(cc12)COC(C)(C)C3`, the viability was 68.6%.

For `COc1ccc(Cl)cc1C(=O)NCc1cn(C)nc1C`, the viability is 86.1%.

Take `Cc1cccc(-c2noc(-c3ccc(F)cc3)n2)c1`: the viability is 91.5%.

On to `Cc1ccc(C(C(=O)NC2CCCCC2)N(C(=O)c2csnn2)C2CC2)o1` (stereo not given), for which the viability was 95.7%.

`Nc1c(C(=O)NCc2ccccc2)sc2nc3c(cc12)C(=O)CCC3`: the viability was 65.5%.

Regarding `CCc1c(C)sc(NC(=O)c2cccs2)c1C(N)=O`, the viability is 99.7%.

With `Cc1nn(CC(=O)Nc2ccc3c(c2)nc(CN2CCCCC2)n3C)c(=O)c2ccccc12`, the viability was 104%.

With `COc1ccccc1C(=O)n1nc(-c2ccccc2)nc1N`, the viability was 90.3%.

`COC(=O)C1=C(C(=O)OC)C2(OC1c1ccc(Br)cc1)C(=O)c1ccccc1C2=O` (stereo not given): the viability is 106%.

As to `O=C1CSC(c2cccc(F)c2)N1c1ccc(O)cc1` (stereo not given), the viability is 101%.

Turning to `CCCn1c(C)cc(C(=O)COC(=O)c2c(C)nn(-c3ccccc3)c2C)c1C`, the viability is 100%.

Regarding `CCOC(=O)N1CCN(C(=O)c2ccc(S(=O)(=O)c3ccc(C)cc3)c(NC(C)=O)c2)CC1`, the viability was 85.8%.

As to `O=C(NC1CCCC1)C(c1ccccn1)N(C(=O)c1csnn1)C1CCCC1` (stereo not given), the viability was 81.2%.

Regarding `CCC(=O)Nc1ccc(S(=O)(=O)NCC2CCCO2)cc1` (stereo not given), the viability was 90.7%.

Take `CC1(C)C2CCC13CS(=O)(=O)NC3C2` (stereo not given): the viability is 91.1%.

As for `CCN(CC)CCn1c(=S)[nH]c2ncccc2c1=O`, the viability was 101%.

As for `Nc1ccc(-c2nnc(-c3ccc(-c4ccccc4)cc3)o2)cc1`, the viability was 55%.

For the compound `O=C(CN1CCN(c2ncc(C(F)(F)F)cc2Cl)CC1)Nc1ccc2c(c1)OCO2`, the viability was 105%.

As to `Cc1ccc(CN(N=Nc2nonc2N)c2nonc2N)c(C)c1`, the viability is 79.6%.

For `CCOC(=O)Nc1sc(C(=O)N(C)C)c(C)c1C(=O)OCC`, the viability is 84.2%.

On to `Cc1ccc(-c2noc(CSc3nnc(-c4ccncc4)n3-c3ccc(F)cc3)n2)cc1`, for which the viability is 27.9% (active).

As to `Cc1ccc(S(=O)(=O)N(C)C2(C)CCS(=O)(=O)C2)cc1` (stereo not given), the viability is 109%.

Take `CCOc1cc(-c2cc(-c3ccc(OC)cc3)nc(N)c2C#N)ccc1O`: the viability is 51%.

As to `COc1ccc(/C=C/C(=O)Nc2c(C)nn(C)c2C)cc1COc1ccc(Br)cc1`, the viability was 57.5%.

On to `CCOC(=O)NCc1ccc2c(c1)OCO2`, for which the viability is 113%.

With `CC(NC(=O)CSc1nc2c(cc1C#N)CN(C)CC2)c1ccccc1` (stereo not given), the viability is 15.6% (active).

For `CC1CN(S(=O)(=O)c2ccccc2)C(C)CN1S(=O)(=O)c1ccccc1` (stereo not given), the viability was 101%.

In the case of `CN(C)S(=O)(=O)c1ccc(N2CCCC2)c(C(=O)NCc2ccccc2)c1`, the viability was 83.6%.

For the compound `CCn1c2ccccc2c2cc(NC(=S)N3CCOCC3)ccc21`, the viability was 20.1% (active).

Turning to `Fc1ccc(-n2c(Cc3ccccc3)nnc2SCc2nc(-c3ccc(Cl)cc3)no2)cc1`, the viability was 90.9%.

As to `CC/C(O)=N\S(=O)(=O)c1ccc(N=NN(C)C)cc1`, the viability was 85.7%.

Turning to `Cc1ccsc1C(C(=O)NC1CCCCC1)N(C(=O)Cc1cccs1)C1CC1` (stereo not given), the viability was 25.5% (active).

With `CC1(C)OC(=O)N2CCc3ccccc3C21C` (stereo not given), the viability was 91.6%.

For `COc1ccc(C)c(Cn2c(-c3nonc3N)nc3ccccc32)c1`, the viability was 21% (active).

For `CN1CCN(CCCNC(=O)c2cc3c(=O)oc4ccccc4c3s2)CC1`, the viability is 87.3%.

Take `O=C(NCc1ccco1)C1(c2ccc(Cl)cc2)CCCC1`: the viability is 96.8%.

Regarding `COc1ccc(C(=O)Nc2ccc(CN3CCOCC3)cc2)cc1`, the viability is 98.4%.

For `Cc1cc(Br)ccc1NC(=O)C1CCCO1` (stereo not given), the viability was 101%.

As to `CCOc1ccc2[nH]c(=O)c(CN(Cc3nnnn3CCc3ccccc3)CC3CCCO3)cc2c1` (stereo not given), the viability is 85.5%.

Turning to `COC(=O)Nc1ncc(CN2CCCCC2)s1`, the viability was 92.5%.

As for `OC(COc1cccc2ccccc12)CN1CCN(c2ccccn2)CC1` (stereo not given), the viability is 86.3%.

For the compound `CCc1c(C)nc2cc(-c3cccs3)[nH]n2c1=O`, the viability is 91.8%.

In the case of `O=S(=O)(O)c1nc2ccccc2n1Cc1ccc(Cl)cc1`, the viability is 86.1%.

With `CC1(C)COC(c2cccn2Cc2ccccc2Cl)=N1`, the viability was 104%.

In the case of `COc1ccc(NC(=O)CSc2nc(NS(=O)(=O)c3ccc(C)cc3)cc(=O)[nH]2)cc1`, the viability is 109%.

With `CCCCOc1ccc(C(=O)NCc2ccncc2)cc1`, the viability was 78.5%.

`Cc1nn(C)c(C)c1S(=O)(=O)N1CCc2ccccc21`: the viability was 95.6%.

For the compound `CCCn1nnc2sc3c(c2c1=O)CCC(C)C3` (stereo not given), the viability was 96.7%.

In the case of `COc1ccc(-n2ncc3c(N4CCc5ccccc54)ncnc32)cc1`, the viability is 43.4%.

With `Cc1cc(C(=O)OCC(=O)NCc2ccco2)c(C)n1-c1ccccc1`, the viability is 29.6% (active).

As for `CC(=O)c1cccc(NC(=O)C2CCCN2S(=O)(=O)c2cccc3nsnc23)c1` (stereo not given), the viability is 88.1%.

As for `COc1ccc(-c2nnc(SCc3cccnc3)o2)cc1`, the viability was 53.3%.

With `COCc1nc2ccccc2n1Cc1ccccc1Br`, the viability is 98.2%.

As to `O=C(Cc1ccc(-n2c(=O)c3sccc3n(Cc3ccc(F)cc3)c2=O)cc1)NCc1ccco1`, the viability is 51%.

On to `Cc1ccc(NC(=O)CSCC(=O)N2CCOCC2)cc1`, for which the viability was 93.9%.

On to `Cc1c(Nc2nc3ccccc3nc2NS(=O)(=O)c2cccs2)c(=O)n(-c2ccccc2)n1C`, for which the viability is 85.5%.

In the case of `COc1cccc(-c2nn(C)c3sc(C(=O)N4CCN(c5ccccc5)CC4)cc23)c1`, the viability is 70.9%.

Turning to `CCn1c(=O)c(=O)n(CC)c2cc(S(=O)(=O)N3CCc4ccccc43)ccc21`, the viability is 27.2% (active).

With `COC(=O)CSC1=C(C#N)C(c2ccccc2OC)C(C(=O)OC)C(=O)N1` (stereo not given), the viability was 94.8%.

As for `CCCCN(CCCC)C(=O)CCS(=O)(=O)c1ccc2c(c1)n(C)c(=O)c(=O)n2C`, the viability was 70.2%.

On to `Cc1cc(C)c2[nH]c(=O)c(C(c3nnnn3Cc3ccc4c(c3)OCO4)N3CCCC3)cc2c1` (stereo not given), for which the viability was 68.1%.

As for `CCOC(=O)c1cc2ccccc2nc1C`, the viability was 101%.

`CC1(C)CC(CC(=O)O)C(=O)O1` (stereo not given): the viability is 98%.

Consider `CCn1cc(C(=O)NCC2CCCO2)c(=O)c2cc(S(=O)(=O)N3CCCCC3)ccc21` (stereo not given), for which the viability was 87.7%.

Regarding `COC(=O)c1ccc(NC(=O)C23CC4CC(C2)CC(n2cnc(Cl)n2)(C4)C3)cc1`, the viability was 72.7%.

`Cc1ccc(S(=O)(=O)NCC(C)NS(C)(=O)=O)cc1` (stereo not given): the viability was 95.2%.

Regarding `COc1ccccc1Nc1nc(N)nc(CN(C)C2CCCCC2)n1`, the viability is 87.4%.

For `CCOC(=O)N1CCN(CC(=O)Nc2cc(C)nn2-c2nc3ccccc3s2)CC1`, the viability was 4.45% (active).

For the compound `O=c1c(-c2ccc3c(c2)OCCO3)c(C(F)(F)F)oc2cc(O)cc(O)c12`, the viability was 39% (active).

Take `COc1cc(C(=O)Nc2nccs2)cc(OC)c1OC`: the viability was 84.2%.

As for `CC(C)C[C@@H](N)c1nnc(SCC(=O)c2ccc(Cl)cc2)o1`, the viability is 86.9%.

As to `CCOC(=O)CN1C(=O)C(=O)c2cc(C)ccc21`, the viability was 20.2% (active).

Consider `Cc1ccc(-n2c(SCC(=O)Nc3ccc4c(c3)OCO4)nnc2-c2ccccn2)cc1`, for which the viability was 65.9%.

`CCC(=O)Nc1sc(C(=O)N2CCCCC2)c(C)c1C#N`: the viability was 96.9%.

Take `O=c1c2ccccc2nnn1CSc1nc2sc3c(c2c(=O)n1CC1CCCO1)CCC3` (stereo not given): the viability was 54.9%.

`C=CCN(C(=O)Cn1ncc2c1-c1cc(C)ccc1OC2)c1ccccc1`: the viability was 84.9%.

`OC(COc1ccccc1)Cn1cc(Br)cn1` (stereo not given): the viability is 109%.

Regarding `Cc1nc2ccccc2c2oc(C(=O)NCC3CCCO3)cc12` (stereo not given), the viability is 82.4%.

Turning to `CCOc1ccccc1NC(=O)Nc1cc(OC)ccc1OC`, the viability was 93.8%.

Consider `O=C(OCC#CCSc1nnc(-c2ccncc2)o1)c1sc2ccccc2c1Cl`, for which the viability was 2.76% (active).

For the compound `CC(C)C(=O)Nc1ccc2c(c1)oc1ccccc12`, the viability is 55.1%.

With `CCc1ccc(CNC(=O)C2CCCN(c3nc4ccccc4o3)C2)cc1` (stereo not given), the viability was 92.4%.

Regarding `CCC1(C)Cc2c(sc3[nH]c(=S)n(Cc4ccccc4)c(=O)c23)CO1` (stereo not given), the viability was 25% (active).

For `Cc1cccc(NC(=O)/C(=C\c2ccco2)NC(=O)c2ccccc2)c1`, the viability is 85.2%.

Turning to `CCOC(=O)N1CCN(C(=O)c2ccc(CN(c3ccc(C)c(C)c3)S(C)(=O)=O)cc2)CC1`, the viability was 70.5%.

Consider `CCCC1(C(=O)OCC)NC(c2ccc(N(C)C)cc2)C2C(=O)N(c3ccc4c(c3)OCCO4)C(=O)C21` (stereo not given), for which the viability is 80%.

In the case of `O=C1C=C(c2ccc(Cl)cc2)C(=O)N1Nc1ccccc1`, the viability was 1.17% (active).

In the case of `Cc1cccc(N2CCN(C(=O)c3cc4c(=O)[nH]c5ccccc5c4n3C)CC2)c1C`, the viability is 36% (active).

For the compound `C=CCn1c(SCC(=O)Nc2nc3ccccc3s2)nnc1-c1ccccc1O`, the viability was 27.4% (active).

In the case of `CCCCOc1ccc(N(CC(=O)NCC2CCCO2)C(=O)CCC(=O)Nc2cc(C)ccn2)cc1` (stereo not given), the viability was 102%.

Turning to `Cc1nnc(SCC(=O)NCc2ccccc2)s1`, the viability was 96.4%.

For the origin of these results see PubChem BioAssay AID598 (SRMLSC, 2007).
